Measured potencies and affinities stand elsewhere.
target: HMG-CoA reductase [Enterococcus faecalis] (UniProt Q9FD70); test: class II HMG-CoA reductase inhibition potency – biochemical, Enterococcus faecalis, confirmation (AID 1233);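 note: 0% = full reaction carrier wells and 100% = background wells lacking mevalonate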; details: purified E. faecalis HMGR, NADPH absorbance 340 nm kinetics; series mostly up to 100 µM; inhibition: at the top concentration

inhibition, inactive:
COCC(C)NC(=O)CSc1nc(-c2ccccc2)c(-c2ccccc2)o1 (configuration not stated) -5.68%
COc1ccc(CNC(=O)C2CCCN2S(=O)(=O)c2ccc(Cl)cc2)cc1 (configuration not stated) -4.97%
CN(C)S(=O)(=O)c1ccc(NC(=O)N2CCOCC2)cc1 -2.88%
O=C1c2ccccc2C(=O)N1CCC(O)C[N+](=O)[O-] (configuration not stated) -11.1%
O=C(NCc1ccccc1Cl)c1cc([N+](=O)[O-])ccc1Cl -4.55%
O=C(NCC1CCCO1)C(c1cccs1)N(Cc1cccs1)C(=O)Cn1nnc(-c2cccs2)n1 (configuration not stated) -6.06%
COc1cc(S(=O)(=O)N2CCC(c3nc4ccccc4s3)CC2)ccc1S(=O)(=O)NC1CCCC1 -5.67%
CCC1(CC)C(=O)NN(c2ccccc2)C1=O -1.66%
O=C(COC(=O)Cc1c(Cl)cccc1Cl)NCCC1=CCCCC1 -4.75%
CCCC(=O)NC(=S)Nc1ccc(Cl)cn1 -3.35%
COC(=O)[C@@]1(Cc2ccc(OC)cc2)[C@H]2c3cc(C(=O)N(C)C)n(CCc4ccc(OC)c(Br)c4)c3C[C@H]2CN1C(=O)c1ccccc1 -3.7%
Fc1ccccc1Cn1cnc(NC(=S)NCCc2ccccc2)n1 -8.26%
COc1ccc(C[C@H]2COC(=O)[C@@H]2Cc2ccc(OC3OC(CO)C(O)C(O)C3O)c(OC)c2)cc1OC (some centres not stated) -5.86%
Cc1ccc(/C=C/C(=O)O)cc1S(=O)(=O)NCCCO -7.91%
CC(C)NC(=O)CSc1nc2ccccc2n1CC(=O)N(C(C)C)C(C)C -1.57%
CCN1C(=O)/C(=C/c2cn(C)nc2C)SC1=S -13.8%
CC(=O)NC(Cc1cccc(F)c1)C(=O)NC1CCN(c2ncccc2[N+](=O)[O-])CC1 (configuration not stated) -11.6%
